The list is not random: actives were taken first. Their share in the collection is about 3.5%.
MITF inh = human MITF inhibition, primary screen; inhibition, % at 2.6 µM; 0.91% of 650,000 active; AID 1259374; AlphaScreen MITF homodimerization, bead proximity signal; in the data active = inhibition above about 50%
TEAD-YAP inh = TEAD-YAP interaction inhibition | HEK-TIYL cells, TEAD-Gal4/YAP UAS-luciferase luminescence | inhibition, % at 9.12 µM | 1.4% of 640,000 active | AID 1259422; in the data active = inhibition above about 32%
GPR151 ag = human GPR151 activation. Q8TDV0. PathHunter beta-arrestin GPR151 cells, luminescence. activation, % at 11.2 µM. 1% of 650,000 active; in the data active = activation above about 4.9%
Target sequence (Q8TDV0 whole entry, looked up): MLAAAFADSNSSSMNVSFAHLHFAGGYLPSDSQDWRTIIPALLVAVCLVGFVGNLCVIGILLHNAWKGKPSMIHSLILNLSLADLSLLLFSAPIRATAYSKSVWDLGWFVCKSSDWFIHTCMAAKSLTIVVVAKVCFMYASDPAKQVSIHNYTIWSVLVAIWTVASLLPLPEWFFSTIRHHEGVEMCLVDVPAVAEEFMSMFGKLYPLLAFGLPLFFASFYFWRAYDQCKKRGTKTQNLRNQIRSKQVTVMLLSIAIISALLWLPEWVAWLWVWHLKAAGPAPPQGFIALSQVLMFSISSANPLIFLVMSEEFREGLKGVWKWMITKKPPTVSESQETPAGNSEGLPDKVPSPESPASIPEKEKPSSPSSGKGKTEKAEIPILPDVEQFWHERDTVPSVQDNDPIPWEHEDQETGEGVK
FBW7 act = activators of human E3 ligase FBW7 | Q969H0 | AlphaScreen FBW7–phospho-cyclin E peptide binding, activator screen | normalized activity (activation), % at 26.1 µM | 0.13% of 650,000 active; in the data active = normalized activity above about 1.9%;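 note: purified mutant Fbw7 with reduced substrate affinity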
GPR151 conf act = human GPR151 activation, confirmation screen; shares compounds with GPR151 ag; GPR151 PathHunter beta-arrestin cells, luminescence, 90 min; % of EA-reagent control over plate median; activation, % at 11.2 µM; 6,700 tested, under 10 active; AID 1508609;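 active = mean percent activation across replicates above the confirmation screen cutoff of 4.91%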
GPR119 ag = counter-screen for GPR151 activators: effect on human GPR119 | shares compounds with GPR151 ag | 0.3% of 6,700 active | activation, % at 11.2 µM | GPR119 PathHunter beta-arrestin cells, luminescence, 90 min; 0 = compound-well median, 100 = enzyme-acceptor control;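 active = mean percent activation in the counterscreen above 29.09%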;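 note: counterscreen on off-target GPR119 to flag nonselective hits from the GPR151 activator screen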
A number is an active result; i = inactive; nt = not tested or not shown; ! = not confirmed by another sample.

SMILES | MITF inh | TEAD-YAP inh | GPR151 ag | FBW7 act | GPR151 conf act | GPR119 ag
O=C(/C=C/c1cccc(Cl)c1)Nc1ccncc1 | i | i | 24 | i | i | i
Cc1ccsc1CN1CCc2nnc(C(C)NC(=O)CCc3ccccc3)n2CC1 (centres undefined) | i | i | i | i | nt | nt
Cc1nnc(SCC(=O)N2c3ccccc3Sc3ccccc32)n1N | i | i | 7.4 | i | i | i
COCCNC(=O)CC(=O)N/N=C/c1ccccc1O | i | i | i | i | nt | nt
Cc1cn2c3c(=O)n(CC(C)C)c(=O)n(C)c3nc2n1C | i | i | 5.6 | i | i | i
CCOC(=O)c1c(NC(=O)c2cc(=O)c3ccccc3o2)sc2c1CCN(C(C)=O)C2 | i | i | 6.0 | i | i | i
CCCCC1CN(CCNC(=O)CSC)Cc2ccccc2O1 (centres undefined) | i | i | i | i | nt | nt
C=CCn1c(SCC(N)=O)nnc1-c1ccc(Br)cc1 | i | i | 6.2 | i | i | i
CCSc1ccccc1C(=O)NC(C)c1ccccc1 (centres undefined) | i | i | 5.5 | i | i | i
Cc1cccc(CNC(=O)CC2C(=O)NCCN2Cc2c(F)cccc2Cl)n1 (centres undefined) | i | i | 5.1 | i | i | i
COC(=O)c1ccc2c(=O)n(CCc3ccc(OC)c(OC)c3)c(SCC(=O)Nc3cc(C)on3)nc2c1 | i | i | 5.8 | i | i | i
CC(=O)c1ccc(NC(=O)CSc2ccc(C)cc2)cc1 | i | i | 5.5 | i | i | i
C=CCn1c(N)c(C(=O)NCCc2ccc(OC)c(OC)c2)c2nc3ccccc3nc21 | i | i | 13.8 | i | i | i
c1ccc(N2CCN(Cc3cccc4ccccc34)CC2)nc1 | i | i | i | i | nt | nt
CC(C)(C)C(=O)/C=C(/N)c1ccccn1 | i | i | i | i | nt | nt
Cn1c(C(=O)Nc2ccc(Oc3ccccc3)cc2)cc2c(=O)n3ccccc3nc21 | i | i | 5.9 | i | i | i
N/C(=N\OC(=O)/C=C/c1ccccc1)c1cccnc1 | i | i | i | i | nt | nt
CS(=O)(=O)N(CC(=O)N1CCN(c2ccccc2)CC1)Cc1ccc(Cl)cc1 | i | i | 5.0 | i | i | i
C=CCN1C(=O)c2oc3ccccc3c(=O)c2C1c1ccccc1 (centres undefined) | i | i | 6.4 | i | i | i
CCOc1ccc(-n2c(-c3ccccc3)n[nH]c2=S)cc1 | i | i | i | i | nt | nt
COc1ccccc1CNc1ccccc1SC | i | i | i | i | nt | nt
O=C(CSc1nc2ccccc2[nH]1)Nc1ccccn1 | i | i | i | i | nt | nt
O=C(Nc1cccc(-c2ccco2)c1)C1CCN(C(=O)Cc2ccc3c(c2)OCO3)CC1 | i | i | i | i | nt | nt
CCOc1ccc(NC(=O)COc2cccc3ccc(N4CCCC4)nc23)cc1 | i | i | i | i | nt | nt
CCCNC(=O)CSc1nc2ccccc2n1CC(=O)NC1CCCC1 | i | i | 7.8 | i | i | i
SMILES | MITF inh | TEAD-YAP inh | GPR151 ag | FBW7 act | GPR151 conf act | GPR119 ag
C=CCN1C(=O)S/C(=C\c2cc(Br)cc(OCC)c2O)C1=O | i | i | i | i | nt | nt
CN(C(=O)N1CCN(C(=O)N(C)c2ccccc2)CC1)c1ccccc1 | i | i | i | i | nt | nt
COc1cc(C2Nc3ccccc3NC3=C2C(=O)CC(c2ccccc2Cl)C3)cc(OC)c1OC (centres undefined) | i | i | 5.6 | i | i | i
O=C(O)C1C2CCC(O2)C1C(=O)Nc1ccc2c(c1)OCCO2 (centres undefined) | i | i | i | i | nt | nt
Cc1ccc(-n2c(SCC(=O)N3CCCC3)nc3c(sc(=S)n3-c3cc(C)ccc3F)c2=O)cc1 | i | i | 6.7 | i | i | i
O=S(=O)(NCCCN1CCOCC1)c1ccc(Cl)cc1 | i | i | i | i | nt | nt
COC(=O)Cn1c2cc(OC)c(OC)cc2c2nc(=O)cc(C)n21 | i | i | 8.8 | i | i | i
Nc1nnnn1/N=C\C=C\c1ccccc1 | i | i | 9.2 | i | i | i
COc1ccc(C2CC(c3c(-c4ccccc4)c4cc(Br)ccc4[nH]c3=O)=NN2C(C)=O)cc1 (centres undefined) | i | i | i | i | nt | nt
O=C(CN1CCN(Cc2nc(-c3ccccc3)cs2)CC1)NCc1ccco1 | i | i | i | i | nt | nt
COc1cc(C=Nc2ccc(NC(C)=O)cc2)c([N+](=O)[O-])cc1OC | i | i | i | i | nt | nt
O=C(NCc1ccco1)/C(=C/c1ccccc1)NC(=O)c1cccc(Br)c1 | i | i | 5.2 | i | i | i
CC(=O)N1c2ccc(S(=O)(=O)N3CCCC3C(=O)Nc3nc(C)cs3)cc2CC1C (centres undefined) | i | i | 5.0 | i | i | i
CN(c1ccc(C(=O)Nc2ccccc2)cc1)S(=O)(=O)c1ccccc1 | i | i | i | i | nt | nt
CCS(=O)(=O)N1CCN(Cc2ccc(OC)c(OCc3ccccc3)c2)CC1 | i | i | i | i | nt | nt
CCCCC(=O)N/N=C(\C)CC(=O)Nc1cccc(I)c1 | i | i | i | i | nt | nt
c1ccc(COC2CCCN(Cc3nc(-c4ccc5c(c4)OCO5)no3)C2)nc1 (centres undefined) | i | i | 16 | i | i | i
CCn1cnc2sc(C(=O)Nc3cc(Cl)ccc3OC)c(C)c2c1=O | i | i | i | i | nt | nt
CN(C)CCN1C(=O)C(CC(=O)Nc2cccc([N+](=O)[O-])c2)SC1=Nc1ccccc1 (centres undefined) | i | i | 5.2 | i | i | i
COC(=O)c1ccccc1NC(=O)C12CCC(C)(C(=O)C1)C2(C)C (centres undefined) | i | i | i | i | nt | nt
O=c1c[n+]([O-])c2ccccc2n1OCc1ccc(Oc2ccccc2)cc1 | i | i | i | i | nt | nt
CCN1CCCC1CNCc1ccccc1Cl (centres undefined) | i | i | i | i | nt | nt
CC(C)C(=O)Nc1nnc(S(=O)(=O)N(C)c2ccc(Cl)cc2)s1 | i | i | 5.8 | i | i | i
Cc1c(Cl)cccc1NC(=O)CSc1nccc(=O)[nH]1 | i | i | 5.3 | i | i | i
COc1ccc(OC)c(C(=O)c2ccc(C(=O)Nc3ccccc3OC)cc2)c1 | i | i | i | i | nt | nt
CCN(CCN(C)C)Cc1cc(OC)c(OC)cc1[N+](=O)[O-] | i | i | 5.3 | i | i | i
CS(=O)(=O)N(CC(=O)Nc1cccc(Cl)c1)c1ccccc1 | i | i | i | i | nt | nt
